Results published in PubChem BioAssay.

Test system: Plasmodium falciparum Sir2 (PF13_0152, Sir2A)
Assay: Plasmodium falciparum Sir2A binding compounds – biochemical, small-molecule microarray, 635 nm fluorescence, primary screen (AID 1098);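 also: score merges spot fluorescence intensity with its signal-to-noise ratio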
Conditions: fluorescence 635 nm, higher = more signal

| Compound | composite z-score |
| --- | --- |
| O=C1C2C=CC(C(O)Cc3ccccc3)N(Nc3ccc([N+](=O)[O-])cc3)C2C(=O)N1c1ccccc1 (stereo not given) | 1.04 |
| CC(C)C[C@@H]1NC(=O)[C@H](CC(C)C)NC(=O)[C@@]23C(=O)N[C@@H](Cc4ccccc4)C2[C@H](C)[C@@]2(C)O[C@H]2C3/C=C/CC/C=C/CNC1=O (stereo not given in full) | 1.05 |
| COC(=O)[C@@]1(Cc2ccccc2CN=[N+]=[N-])N=C(c2ccc(OCCCO)cc2)O[C@H]1c1ccccc1N=[N+]=[N-] | 1.31 |
| CCOC(=O)C[C@H]1[C@H](OC(=O)Cc2ccc3c(c2)OCO3)[C@@H](NC(=O)c2ccc3ccccc3c2)c2cc(OCCCO)ccc2N1C(=O)Cc1ccc(OC)cc1 | 0.354 |
| C[N+](C)(C)CCCCNC(=O)[C@H]1C[C@H]2C(=O)NCC(=O)N2[C@H]1c1cccc(OCCO)c1 | 1.59 |
| C=C(/C(=C/C[C@@H](OC(=O)c1ccncc1)c1ccc(CO)o1)c1cnc2ccccc2c1)C(C)C | 0.885 |
| CCCNC(=O)[C@@]1(Sc2ccc(C)cc2)CC(=O)N(Cc2ccccc2Cl)[C@@H]1c1ccc(CO)cc1 | 0.237 |
| COC(=O)Cn1c(C(=O)N2CCCC2)cc2c1C[C@H]1CN(C(=O)c3ccccc3)[C@@](Cc3ccccc3)(C(=O)OC)[C@@H]21 | 0.473 |
| NC(=O)NCC#Cc1ccc2c(c1)[C@]1(C(=O)N2)[C@H](C(=O)N2CCCCCCC2)[C@H]2C(=O)O[C@H](c3ccccc3)[C@H](c3ccccc3)N2[C@@H]1c1ccccc1OCCO | 1.82 |
| Cc1ccc(S[C@]2(C(=O)NCCCN(C)C)CC(=O)N(C3CCCCC3)[C@@H]2c2ccc(CO)cc2I)cc1 | -0.939 |
